Only some compounds are listed: those with a hit (about 3.5% of all), similar ones and a draw of the others.
TEAD-YAP block = TEAD-YAP interaction inhibition. HEK-TIYL cells, TEAD-Gal4/YAP UAS-luciferase luminescence. inhibition, % at 9.12 µM. hit rate 1.4% among 640,000; in the data active = inhibition above about 32%;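 also: 0% = median of test compound wells and 100% = reference inhibitor wells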
FBW7 act = human FBW7 E3 ligase activation, primary screen | AlphaScreen FBW7–phospho-cyclin E peptide binding, activator screen | normalized activity (activation), % at 26.1 µM | hit rate 0.13% among 650,000 | AID 1259310; in the data active = normalized activity above about 1.9%;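 also: purified mutant Fbw7 with reduced substrate affinity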
GPR151 activ = human GPR151 activation | PathHunter beta-arrestin GPR151 cells, luminescence | activation, % at 11.2 µM | hit rate 1% among 650,000 | AID 1508602; in the data active = activation above about 4.9%;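 also: 0% = median of compound wells and 100% = cells with positive control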
MITF inh = human MITF inhibition, primary screen | AlphaScreen MITF homodimerization, bead proximity signal | inhibition, % at 2.6 µM | hit rate 0.91% among 650,000; in the data active = inhibition above about 50%;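 also: 0% = vehicle wells with protein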
Target sequence (O75030 whole entry, looked up): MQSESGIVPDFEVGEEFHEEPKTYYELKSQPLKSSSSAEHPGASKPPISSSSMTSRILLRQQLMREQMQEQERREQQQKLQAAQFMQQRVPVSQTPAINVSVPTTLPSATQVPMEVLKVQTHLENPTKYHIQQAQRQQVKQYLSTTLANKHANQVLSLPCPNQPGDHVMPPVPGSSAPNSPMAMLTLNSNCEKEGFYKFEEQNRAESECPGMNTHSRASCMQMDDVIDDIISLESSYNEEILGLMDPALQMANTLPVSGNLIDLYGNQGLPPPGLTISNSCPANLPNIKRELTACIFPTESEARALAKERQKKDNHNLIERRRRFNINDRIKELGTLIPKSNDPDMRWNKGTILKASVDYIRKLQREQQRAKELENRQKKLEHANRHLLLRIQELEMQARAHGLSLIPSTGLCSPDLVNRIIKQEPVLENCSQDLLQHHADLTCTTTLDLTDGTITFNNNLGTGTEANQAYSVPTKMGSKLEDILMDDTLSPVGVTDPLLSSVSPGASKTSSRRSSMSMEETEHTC
GPR151 conf act = human GPR151 activation, confirmation screen | shares compounds with GPR151 activ | GPR151 PathHunter beta-arrestin cells, luminescence, 90 min; % of EA-reagent control over plate median | activation, % at 11.2 µM | 6,700 tested, under 10 active | AID 1508609;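 active = mean percent activation across replicates above the confirmation screen cutoff of 4.91%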
GPR119 counter = counter-screen for GPR151 activators: effect on human GPR119; GPR119 PathHunter beta-arrestin cells, luminescence, 90 min; 0 = compound-well median, 100 = enzyme-acceptor control; AID 1508611; shares compounds with GPR151 activ; activation, % at 11.2 µM; hit rate 0.3% among 6,700;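 active = mean percent activation in the counterscreen above 29.09%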;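 also: counterscreen on off-target GPR119 to flag nonselective hits from the GPR151 activator screen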
Numbers without * were called inactive; · = no result shown.

SMILES	TEAD-YAP block	FBW7 act	GPR151 activ	MITF inh	GPR151 conf act	GPR119 counter
CCC1Sc2cc(S(=O)(=O)CCC(=O)NCc3cccnc3)ccc2NC1=O (stereo not drawn)	9.9	0.4	7.5*	0.4	0.5	4.1
CCOC(=O)c1c(NC(=O)c2cc(OC)cc(OC)c2)sc2c1CCCC2	-5.4	0.3	1.0	4.5	·	·
CC(=O)c1c(C)nnn1-c1nonc1C	7.7	0.5	5.1*	14.8	0.9	-3.9
c1ccc2c(c1)nc(NCc1ccncc1)c1nc3ccccc3n12	3.5	-0.1	0.8	0.5	·	·
COc1ccc(-n2cc(-c3ccccc3)c3c(NCc4ccc5c(c4)OCO5)ncnc32)cc1	-0.6	0.4	6.1*	16.4	-0.1	9.1
CCC(=O)N(CC)c1nc(-c2ccccc2)cs1	-35.8	0.5	-2.7	1.4	·	·
O=[N+]([O-])c1ccc(CSC2=NCCN2S(=O)(=O)c2ccccc2)cc1	0.6	1.4	5.1*	24.4	0.6	-1.0
Cc1ccc(OCC(=O)NC23CC4CC(CC(C4)C2)C3)cc1C	-43.2	0.1	5.1*	4.6	0.1	-10.2
O=C(O)/C=C/c1cn(CCC(=O)O)nc1-c1cccc(Br)c1	-0.8	-0.1	-2.2	-2.5	·	·
CC1=C(C(=O)OCCc2ccccc2)C(c2ccc(C)s2)NC(=O)N1 (stereo not drawn)	2.2	-0.1	5.1*	-6.6	-0.2	-13.0
CCOC(=O)c1ccc(S(=O)(=O)Nc2c(C(=O)OCC)oc3ccccc23)cc1	4.4	0.3	-1.7	9.7	·	·
Cc1nnc(SCC(=O)NCCC(c2ccccc2)c2ccccc2)s1	4.1	0.1	5.0*	-5.0	0.3	-0.1
O=C1C2C(c3ccc(F)cc3)OC3(C(=O)c4ccccc4C3=O)C2C(=O)N1Cc1ccccc1 (stereo not drawn)	13.8	0.1	5.6*	9.6	-0.4	4.6
COc1ccc(OC)c(C(=O)CC2(O)C(=O)Nc3ccc(Br)cc32)c1 (stereo not drawn)	-16.6	-0.2	5.8*	-2.9	0.5	-5.5
Nc1nc(Nc2ccc(N3CCOCC3)cc2)cc(Nc2ccncn2)n1	4.5	0.0	-1.0	-2.5	·	·
CCOC(=O)C(C#N)=C(c1ccccc1)c1ccccc1	5.3	0.0	0.1	-7.6	·	·
CCCCCSc1nnc(-c2ccc3[nH]c(C)c(C)c3c2)n1-c1ccccc1	-2.4	0.0	0.2	2.4	·	·
O=C(Cn1cnc2c(cnn2-c2cccc(Cl)c2)c1=O)N1CCCCCC1	2.0	-0.1	-2.0	-0.2	·	·
Cc1ccc(-n2c(C)cc(/C=N/Nc3ccccn3)c2C)cc1	-18.8	0.1	5.5*	1.6	0.1	8.6
Cc1cc(C(=O)CSc2nc3ccccc3[nH]2)c(C)n1C1CC1	-71.1	0.1	-0.7	6.7	·	·
Cc1ccc2c(c1)/C(=C\c1ccc(Br)cc1)c1cc3ccccc3nc1-2	5.3	-0.1	6.1*	-2.0	-1.4	-8.1
C=CCNc1nc(Cl)nc(NCCC2=CCCCC2)n1	-5.5	-0.1	5.1*	-0.3	-0.6	-11.7
Cc1ccc2c(c1)C(=C(C#N)C#N)C=C(c1cccs1)O2	-8.7	-0.1	5.3*	1.0	0.2	9.8
Cc1nc2ccccn2c1C(=O)Nc1ccccc1	-12.5	-0.3	0.5	13.3	·	·
Cc1ccc(OC(=O)N[C@H]2C[C@H]3C(=O)N[C@@H](COCc4ccccc4)C(=O)N3C2)cc1	-6.5	-0.1	3.4	-3.1	·	·
Nc1nc(Nc2ccccc2)cc(-c2cccs2)n1	-56.5	-0.2	6.2*	6.8	0.5	0.3
COc1ccc(Cc2nnc(Nc3cc(Cl)ccc3C)[nH]c2=O)cc1	-2.6	0.1	5.0*	13.2	0.0	14.3
O=[N+]([O-])c1ccc(CN2CCN(Cc3cc(Br)ccc3O)CC2)cc1	31.1	-0.1	6.6*	45.2	0.4	16.2
COc1ccc(NC(=O)C(=O)NC2CCCCCC2)c(OC)c1	-3.0	-0.3	5.3*	1.4	-1.0	-14.6
Cn1c(SCC(=O)N2CCc3ccccc32)nnc1-c1cccnc1	22.4	-0.1	1.2	-2.2	·	·

High-throughput results: PubChem, The Scripps Research Institute Molecular Screening Center
